# A number with no mark means an inactive call. Records with an inconclusive call do not appear. Entries that show only a call come without a potency. Active and inactive are the calls of the source. Calls come from the whole dose curve; as a rule, active = well fitted curve in the direction sought with a large enough effect; inconclusive = small, poorly fitted or top-dose-only effect, or another doubt; inactive = no such curve, though single readings can be large; an effect the other way counts as inactive or inconclusive.
# Assays:
# [1] = Vero cells viability qHTS for Zika virus inhibitors (AID 1347167)
# In short: (§1)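 Compounds were tested in concentration series on cells grown in DMEM containing 4% FBS. After 24 to 48 hours, cellular ATP was measured by luminescence with CellTiter Glo.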
# [2] = qHTS to identify inhibitors of the type 1 interferon - major histocompatibility complex class I in skeletal muscle: primary screen against the NCATS Pharmaceutical Collection (AID 1347407);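 note: luminescence of HiBiT knocked into endogenous HLA-B as interferon-induced MHC class I level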
# In short: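 Luminescence from HiBiT-tagged endogenous HLA-B*08:01 served as the read-out of IFN-beta-induced MHC class I in CRISPR-engineered C25cl48 myoblasts. Cells received 4 ng/ml IFN-beta plus compound (high final 46 uM, […]) for 24 h.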
# [3] = biological target: Protein phosphatase 1D (Homo sapiens) (UniProt O15297); experiment: RapidFire Mass Spectrometry qHTS Assay for Modulators of WT P53-Induced Phosphatase 1 (WIP1) (AID 1347424);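 note: amount of dephosphorylated VEPPL-S-QETFS peptide product formed by WIP1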; note: potency is the fitted concentration of half-maximal effect; for activity change, negative = inhibition: series mostly up to about 63 µM
# Chain of Protein phosphatase 1D (Homo sapiens) (O15297 whole entry, looked up): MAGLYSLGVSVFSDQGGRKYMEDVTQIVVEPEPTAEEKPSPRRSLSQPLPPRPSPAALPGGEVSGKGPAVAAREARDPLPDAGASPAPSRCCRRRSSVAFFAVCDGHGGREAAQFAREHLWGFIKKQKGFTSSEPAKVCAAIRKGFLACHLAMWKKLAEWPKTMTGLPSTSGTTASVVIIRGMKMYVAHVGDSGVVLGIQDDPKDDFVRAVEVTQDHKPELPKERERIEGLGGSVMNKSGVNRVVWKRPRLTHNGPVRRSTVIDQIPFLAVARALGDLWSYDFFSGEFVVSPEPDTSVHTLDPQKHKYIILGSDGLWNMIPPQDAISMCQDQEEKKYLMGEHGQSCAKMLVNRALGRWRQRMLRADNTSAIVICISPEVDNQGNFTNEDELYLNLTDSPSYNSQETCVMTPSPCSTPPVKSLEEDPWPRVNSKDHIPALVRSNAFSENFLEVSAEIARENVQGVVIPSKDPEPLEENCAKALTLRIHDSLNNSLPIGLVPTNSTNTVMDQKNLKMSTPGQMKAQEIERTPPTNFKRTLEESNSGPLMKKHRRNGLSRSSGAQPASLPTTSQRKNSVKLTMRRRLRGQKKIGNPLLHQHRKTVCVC
# In short: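 10 nM WIP1 + cpd, 1 h RT; + 2 uM VEPPL-pS-QETFS, 5 min RT; stop 0.5% formic acid; labelled product standard 1 uM; RapidFire MS. Buffer 50 mM Tris pH 7.5, 30 mM MgCl2, 1 mM TCEP.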
# [4] = biological target: Protein phosphatase 1D (Homo sapiens) (UniProt O15297); experiment: Rhodamine-PBP qHTS Assay for Modulators of WT P53-Induced Phosphatase 1 (WIP1) (AID 1347425)
# In short: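 Read-out: Rhodamine-PBP fluorescence (ex 525/em 598 nm) for released Pi, read each minute for 11 min after adding 10 uM VEPPL-pS-QETFS; signal taken as f1 minus pre-substrate f0. Enzyme 5 nM WIP1 with 1 hr room-temperature compound preincubation.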
# [5] = HepG2 cells viability qHTS for Zika virus inhibitors (AID 1347168)
# In short: as §1
# [6] = qHTS to identify inhibitors of the type 1 interferon - major histocompatibility complex class I in skeletal muscle: primary screen against the NCATS Mechanism Interrogation Plate v5.0 (MIPE) Libary (AID 1347411); note: nearly all actives have a fitted effect of over 65% in size
# In short: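 Immortalized human myoblasts (C25cl48) with HiBit knocked into endogenous HLA-B*08:01 were stimulated with 4 ng/ml IFN-beta and given compounds in 11-point 1:3 titration from 46 uM. After 24 h at 37 C, lytic HiBiT luminescence was read.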
# [7] = biological target: Lysine-specific demethylase 5B (Homo sapiens) (UniProt Q9UGL1); experiment: Optimization screen for KDM5B Histone Demethylases FDH coupled qHTS against the LOPAC library (AID 1347166)
# Chain of Lysine-specific demethylase 5B (Homo sapiens) (Q9UGL1 whole entry, looked up): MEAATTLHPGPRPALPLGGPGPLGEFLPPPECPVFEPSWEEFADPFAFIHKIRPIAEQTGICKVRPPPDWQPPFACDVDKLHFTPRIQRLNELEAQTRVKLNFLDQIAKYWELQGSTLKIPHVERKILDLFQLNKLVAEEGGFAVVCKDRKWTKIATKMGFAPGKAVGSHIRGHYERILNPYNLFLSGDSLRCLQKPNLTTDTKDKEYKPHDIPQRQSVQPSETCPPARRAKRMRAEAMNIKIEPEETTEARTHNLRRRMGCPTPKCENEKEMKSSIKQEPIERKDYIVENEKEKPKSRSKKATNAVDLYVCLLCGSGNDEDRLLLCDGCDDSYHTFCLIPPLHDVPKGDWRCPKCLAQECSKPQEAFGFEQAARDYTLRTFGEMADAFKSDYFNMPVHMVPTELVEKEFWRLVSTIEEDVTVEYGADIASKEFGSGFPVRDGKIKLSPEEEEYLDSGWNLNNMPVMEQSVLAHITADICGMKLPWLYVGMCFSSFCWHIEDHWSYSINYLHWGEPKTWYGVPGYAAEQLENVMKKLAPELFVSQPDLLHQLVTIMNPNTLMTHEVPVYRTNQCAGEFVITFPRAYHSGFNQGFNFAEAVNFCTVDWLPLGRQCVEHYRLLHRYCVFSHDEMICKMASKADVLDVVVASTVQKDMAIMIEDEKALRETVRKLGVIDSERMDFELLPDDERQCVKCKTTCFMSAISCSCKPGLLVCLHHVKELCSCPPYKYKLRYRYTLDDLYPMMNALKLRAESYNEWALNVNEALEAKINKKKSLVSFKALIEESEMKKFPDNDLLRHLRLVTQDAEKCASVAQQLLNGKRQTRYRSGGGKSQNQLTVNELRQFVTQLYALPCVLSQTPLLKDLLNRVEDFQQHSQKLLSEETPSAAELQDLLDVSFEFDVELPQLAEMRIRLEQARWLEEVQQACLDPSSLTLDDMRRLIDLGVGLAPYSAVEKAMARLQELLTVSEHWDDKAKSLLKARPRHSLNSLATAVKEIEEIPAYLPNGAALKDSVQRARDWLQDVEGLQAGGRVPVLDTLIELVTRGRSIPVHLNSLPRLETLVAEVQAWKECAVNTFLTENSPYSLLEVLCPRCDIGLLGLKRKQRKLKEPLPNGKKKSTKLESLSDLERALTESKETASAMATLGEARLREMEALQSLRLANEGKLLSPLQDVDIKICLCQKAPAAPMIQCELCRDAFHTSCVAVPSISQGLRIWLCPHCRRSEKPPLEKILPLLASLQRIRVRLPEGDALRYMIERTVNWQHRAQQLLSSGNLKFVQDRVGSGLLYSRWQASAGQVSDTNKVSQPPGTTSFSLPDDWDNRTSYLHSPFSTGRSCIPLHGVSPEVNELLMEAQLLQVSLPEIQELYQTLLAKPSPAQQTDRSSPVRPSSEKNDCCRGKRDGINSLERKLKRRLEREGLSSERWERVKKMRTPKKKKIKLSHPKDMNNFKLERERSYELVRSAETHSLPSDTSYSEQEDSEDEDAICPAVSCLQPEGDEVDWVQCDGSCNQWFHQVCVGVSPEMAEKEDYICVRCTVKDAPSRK
# In short: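 KDM5BDeltaAP (200nM final) preincubated 10 min with compound, then 12.5uM H3K4Me3, 25uM a-ketoglutarate, ascorbate, Fe(II), NAD+ and FDH added; 50mM HEPES pH 7.5, 0.01% Tween-20. NADH fluorescence (340/450 nm) change over 30 min, room temperature.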
# [8] = Tertiary RLuc qRT-PCR qHTS assay for Zika virus inhibitors (AID 1347169); note: nearly all actives have a fitted effect of over 55% in size; note: potency is the fitted concentration of half-maximal effect; for activity change, negative = inhibition: top concentration of the series differs between compounds
# In short: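 Vero, 1,000 cells/well, o/n 37 C; cpd pinned in DMSO; ZIKV-RLuc Cambodian, MOI 1-2, 48-72 h 37 C; live-cell RLuc substrate, lum read at 1-1.5 h.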
# [9] = qHTS for inhibitors of adenylyl cyclases using a fission yeast platform: a pilot screen against the NCATS LOPAC library (AID 1347410)
# In short: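 Fission yeast qHTS: CHP2027 cells (AC9-GNAS-PDE4D2, fbp1-GFP), 5x10^6 cells/mL working density, EMM + His/Lys/Ura; LOPAC at up to 57 µM final; 18 h dark, 30C; GFP by laser cytometry. DPI positive control, DMSO vehicle.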
# [10] = Validation qHTS assay for inhibitors of Activation Induced Cytidine Deaminase (AID): UDG Counterscreen signal (AID 1347427)
# In short: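 Counterscreen read of UDG activity (2 U/mL, 4/3x) in the FRET deamination format with AID (1 uM, 4/3x), DJC20/DJC23 substrates (250 nM, 4x), 4 h at room temperature. NaOH stop, fluorescence at 560 ex/665 em.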
smiles,measurement,setting,value
CCOC(=O)Cn1cccc1-c1nc(-c2ccc(OC)cc2)c(-c2ccc(OC)cc2)s1,outcome,[1],inactive
same,Potency,[2],inactive
same,Potency,[3],inactive
same,outcome,[4],inactive
O=C(Nc1ccc(S(=O)(=O)N2CCOCC2)cc1)c1cc(Cl)ccc1NS(=O)(=O)c1ccc(Cl)s1,outcome,[1],inactive
same,outcome,[5],inactive
same,Potency,[2],inactive
same,Potency,[6],inactive
same,Potency,[3],11.2 µM (active)
O=C1NC(=O)/C(=C/c2ccc3c(c2)OC(F)(F)O3)S1,outcome,[7],inactive
same,outcome,[5],inactive
same,Potency,[8],11.7 µM (active)
same,outcome,[9],inactive
same,Potency,[6],inactive
same,outcome,[10],inactive
COc1ccccc1N1CCN(CCN2C(=O)CC3(CCCC3)CC2=O)CC1,outcome,[7],inactive
same,outcome,[9],inactive
same,outcome,[10],inactive
CN1CCCN=C1/C=C/c1cccs1,Potency,[2],inactive
same,Potency,[6],inactive
same,Potency,[3],inactive
same,outcome,[4],inactive
CCN(CC)CCNC(=O)c1ccc(NS(C)(=O)=O)cc1,outcome,[7],inactive
same,outcome,[9],inactive
same,outcome,[10],inactive
COc1c(C)c2c(c(O)c1C/C=C(\C)CCC(=O)OCCN1CCOCC1)C(=O)OC2,outcome,[1],inactive
same,Potency,[8],0.739 µM (active)
same,Potency,[3],inactive
same,outcome,[4],inactive
O=[N+]([O-])c1ccc(-c2nc(-c3ccc(F)cc3)c(-c3ccncc3)[nH]2)cc1,outcome,[7],inactive
same,Potency,[8],4.66 µM (active)
same,outcome,[9],inactive
same,outcome,[10],inactive
OCCOCCN1CCN(C(c2ccccc2)c2ccc(Cl)cc2)CC1 (configuration not stated),Potency,[2],inactive
O=C1OC2(c3ccccc31)c1cc(I)c(O)c(I)c1Oc1c2cc(I)c(O)c1I,"activity change, negative = inhibition",[8],6.31% [at 1.74 µM]
Cc1nn(-c2ccccc2)c(C)c1/C=N/N1CCN(Cc2ccccc2)CC1,outcome,[7],inactive
same,outcome,[9],inactive
same,outcome,[10],inactive
CN1CC(=O)N2[C@H](c3ccc4c(c3)OCO4)c3[nH]c4ccccc4c3C[C@@H]2C1=O,Potency,[2],inactive
same,Potency,[6],inactive
same,Potency,[3],inactive
same,outcome,[4],inactive
Nc1cccc2c(N)cccc12,Potency,[2],inactive
O=[N+]([O-])c1cncn1CCN1CCOCC1,Potency,[2],inactive
same,Potency,[6],inactive
same,Potency,[3],inactive
same,outcome,[4],inactive
Cc1c(C)c2c(c(C)c1OC(=O)CCC(=O)OCCO)CC[C@@](C)(CCC[C@H](C)CCC[C@H](C)CCCC(C)C)O2,Potency,[2],inactive
CCCCCCCC(=O)[O-].CCCCCCCC(=O)[O-].[Zn+2],Potency,[2],inactive
CC1c2ccccc2CN1NC(=O)c1ccc(Cl)c(S(N)(=O)=O)c1 (configuration not stated),Potency,[2],inactive
same,Potency,[6],inactive
same,Potency,[3],inactive
same,outcome,[4],inactive
N[C@@H](Cc1cc(I)c(O)c(I)c1)C(=O)O,outcome,[1],inactive
same,outcome,[5],inactive
same,Potency,[8],inactive
same,Potency,[2],inactive
CC1(C)O[C@@H]2C[C@H]3[C@@H]4CCC5=CC(=O)C=C[C@]5(C)[C@@]4(F)[C@@H](O)C[C@]3(C)[C@]2(C(=O)CO)O1,Potency,[2],inactive
same,Potency,[6],inactive
OCc1c[nH]c2ccccc12,Potency,[2],inactive
Cc1cc(O)c2c(O)c3c(O)cccc3cc2c1,Potency,[2],inactive
COC(=O)C1=CO[C@@H](O)[C@@H]2C(CO)=CC[C@H]12,outcome,[7],inactive
same,outcome,[9],inactive
same,outcome,[10],inactive
Cc1cccc(OCC(O)CNC(C)(C)C)c1C (configuration not stated),Potency,[2],inactive
CCCCCCOC(=O)NC(=N)c1ccc(NCc2nc3cc(C(=O)N(CCC(=O)OCC)c4ccccn4)ccc3n2C)cc1,Potency,[2],inactive
same,Potency,[6],inactive
same,Potency,[3],inactive
same,outcome,[4],inactive
Oc1ccccc1,Potency,[2],inactive
CSc1ccc(/C=C2/C(C)=C(CC(=O)O)c3cc(F)ccc32)cc1,Potency,[2],inactive
NC(N)=NCCCCN=C(N)N,outcome,[7],inactive
same,outcome,[9],inactive
same,outcome,[10],inactive
Nc1ncnc2n[nH]c(Nc3ccc(F)cc3)c12,outcome,[7],inactive
same,outcome,[9],inactive
same,outcome,[10],inactive
C[N+](C)(C)CCO,outcome,[7],inactive
same,outcome,[9],inactive
same,outcome,[10],inactive
Clc1ccc2c(c1)N=C(N1CCNCC1)c1ccccc1N2,outcome,[7],inactive
same,outcome,[9],inactive
same,outcome,[10],inactive
CCC(=O)O[C@H]1[C@H](O[C@@H]2[C@@H](C)[C@H](O[C@H]3C[C@@](C)(OC)[C@@H](O)[C@H](C)O3)[C@@H](C)C(=O)O[C@H](CC)[C@@](C)(O)[C@H](O)[C@@H](C)C(=O)[C@H](C)C[C@@]2(C)O)O[C@H](C)C[C@@H]1N(C)C,outcome,[1],inactive
same,outcome,[5],inactive
same,Potency,[8],inactive
same,Potency,[2],inactive
same,outcome,[4],inactive
O=C(CCCCC(=O)Nc1c(I)cc(I)c(C(=O)O)c1I)Nc1c(I)cc(I)c(C(=O)O)c1I,"activity change, negative = inhibition",[8],2.99% [at 5.25 µM]
same,Potency,[2],inactive
same,Potency,[3],inactive
same,outcome,[4],inactive
COc1ccc(OC(=O)N(CC(=O)O)Cc2ccc(OCCc3nc(-c4ccccc4)oc3C)cc2)cc1,Potency,[2],inactive
Cn1cnc2c(NCc3ccccc3)nc(NCCO)nc21,outcome,[7],inactive
same,outcome,[9],inactive
same,outcome,[10],inactive
O=C1NC(c2cccc([N+](=O)[O-])c2)=CCN1c1ccccc1O,outcome,[7],inactive
same,outcome,[9],inactive
same,outcome,[10],inactive
CN(C)c1cc2c(Nc3ccc4c(cnn4Cc4ccccc4)c3)ncnc2cn1,outcome,[7],inactive
same,outcome,[9],inactive
same,outcome,[10],inactive

# — PubChem BioAssay (NCATS)
